Experimental data published in PubChem BioAssay AID602340 (Broad Institute, 2012).
Out of some 330,000 compounds screened, about 2,600 (0.79%) were called active.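 How the source made its calls: active means mean ATP rescue above about 67%, or every replicate alone reaching that limit (limit read from the data, passing the limit was not always enough); inconclusive means no clear call, values can overlap the other calls; inactive means mean under the limit and some replicate under it.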 For the sample, actives were picked, then their nearest neighbours and some compounds at random.

assay: suppressors of statin myotoxicity in C2C12 myotubes, primary screen, cell-based, single point, plate reader (AID 602340); conditions: C2C12 myotubes + simvastatin, ATP luminescence, 48 h; at 7.49 µM; active compounds read high; scaled: DMSO 0, geranylgeraniol control 100;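 further: myotubes were challenged with 10 µM simvastatin during compound exposure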

Row | Compound | rescue of ATP level
1 | CC=Cc1ccc2n(c1=O)C[C@H]1[C@H](CO)[C@@H](C(=O)NC3CCCC3)N(Cc3cccnc3)[C@@H]21 (mixture of isomers) | -41.8% (inactive)
2 | COc1ccccc1C(=O)NC(=S)Nc1ccccc1N1CCCCC1 | 0.351% (inactive)
3 | C=CCNC(=O)c1cc2nc(C3CC3)cc(C(F)F)n2n1 | -17.9% (inactive)
4 | O=C(C[C@@H]1CC[C@@H]2[C@H](COC[C@@H](O)CN2S(=O)(=O)c2cccc(Cl)c2)O1)N1CCOCC1 | -7.32% (inactive)
5 | CC1(C)Cc2cccc(OCC(=O)Nc3nccs3)c2O1 | 0.639% (inactive)
6 | CCOC(=O)C1CCN(C(=O)COc2cccc3ccccc23)CC1 | -0.757% (inactive)
7 | CCCN1C2CCCC1CC(NC(=O)c1cccc(OC)c1)C2 (stereo not given) | -3.95% (inactive)
8 | CO[C@H]1CN(C)C(=O)c2ccc(NC(C)=O)cc2OC[C@H](C)N(C(=O)c2ccccc2)C[C@H]1C | 3.84% (inactive)
9 | O=C(N[C@@H]1CC[C@@H](CCNS(=O)(=O)Cc2ccccc2)O[C@@H]1CO)c1ccccc1F | -15% (inactive)
10 | C/C(=N/NC(=O)c1cc(Cl)ccc1O)C12CC3CC(CC(C3)C1)C2 | 173% (active)
11 | O=C(c1cc(-c2ccc(F)cc2)on1)N1CCN(c2ccc(F)cc2)CC1 | -7.85% (inactive)
12 | COc1ccc(-c2ccc3n(c2=O)C[C@@H]2[C@@H](CO)[C@H](C(=O)Nc4ccccc4)[C@H]3N2C)cc1 | -0.124% (inactive)
13 | COCC(=O)Nc1ccc2c(c1)OC[C@H](C)N(C(=O)Cc1ccccn1)C[C@H](C)[C@@H](OC)CN(C)C2=O | 9.72% (inactive)
14 | CC1=CC(=O)C=CC1(C)C(Cl)(Cl)Cl (stereo not given) | 112% (active)
15 | C[C@H]1CCCCO[C@H](CN(C)Cc2ccccc2)[C@@H](C)CN([C@@H](C)CO)C(=O)c2cc(NS(C)(=O)=O)ccc2O1 | 0.662% (inactive)
16 | CO[C@@H]1CN(C)C(=O)c2cc(NC(C)=O)ccc2OC[C@H](C)N(CC2CCCCC2)C[C@@H]1C | -13.7% (inactive)
17 | O=C(Nc1ccccc1)N1C[C@@H]2[C@H](c3ccccc31)[C@H](CO)N2C(=O)c1ccccn1 | -4.63% (inactive)
18 | CCc1nc2ccccc2n(CCOCCOCCn2c(=O)c(CC)nc3ccccc32)c1=O | 114% (active)
19 | O=C(C[C@H]1CC[C@H]2[C@@H](COC[C@@H](O)CN2CC2CCOCC2)O1)NCc1ccc(Cl)cc1 | 7.95% (inactive)
20 | CN(C)C(=O)[C@@H]1[C@@H](CO)[C@@H]2Cn3c(ccc(-c4ccccc4F)c3=O)[C@@H]2N1C(=O)C1CC1 | -6.7% (inactive)
21 | C[C@@H]1CN([C@@H](C)CO)C(=O)c2cccc(NS(=O)(=O)c3cn(C)cn3)c2O[C@@H]1CN(C)Cc1ccc(Cl)c(Cl)c1 | -13.1% (inactive)
22 | O=C(NCC[C@H]1CC[C@H](NS(=O)(=O)c2cccc(F)c2)[C@H](CO)O1)C1CCCCC1 | 0.841% (inactive)
23 | Cc1ccc(S(=O)(=O)NCC(=O)N(CC(=O)NC2CCCCC2)Cc2ccco2)cc1 | 13.6% (inactive)
24 | C[C@@H]1CN([C@H](C)CO)C(=O)c2cccc(NS(=O)(=O)c3ccc(Cl)cc3)c2O[C@H]1CN(C)C(=O)NC1CCCCC1 | 36.6% (inactive)
25 | CCOC(=O)c1c(NC(=O)CSc2nnc(CN3CCOCC3)n2C)sc2c1CCCC2 | -1.41% (inactive)
26 | CS(=O)(=O)Nc1ccc2c(c1)[C@H]1C[C@@H](CC(=O)NCCc3ccccc3)O[C@@H](CO)[C@H]1O2 | 3.14% (inactive)
27 | COc1ccc(S(=O)(=O)Nc2ccc3cn[nH]c3c2)cc1[N+](=O)[O-] | 1.46% (inactive)

Row | Compound | rescue of ATP level
28 | CCOCCn1c(C(C)C)nc2ccccc21 | -2.16% (inactive)
29 | O=C(Nc1nnc(Cc2ccc(Cl)cc2)s1)c1cccnc1 | 0.36% (inactive)
30 | CC(=O)Nc1ccc(C(=O)CSc2nnc(Cc3ccccc3)o2)cc1 | 1.31% (inactive)
31 | COc1ccc(C2=NN(C(=O)CSc3nnnn3C)C(c3ccco3)C2)cc1 (stereo not given) | -6.88% (inactive)
32 | CC1CCN(c2nc3c(c(=O)[nH]c(=O)n3C)n2CCCc2ccccc2)CC1 | 144% (active)
33 | O=C(NCc1ccc(Cl)c(Cl)c1)c1cccnc1 | 106% (active)
34 | Cc1cccc(C)c1N1CCN(S(=O)(=O)N2CCCCC2)CC1 | -15% (inactive)
35 | COc1ccc(C2CC(=O)Nc3sc(=N)c4c(N)c(C#N)c(N)nc4c32)cc1OC (stereo not given) | -2.72% (inactive)
36 | CO[C@@H]1CN(C)C(=O)c2ccc(NS(=O)(=O)c3cccc(Cl)c3)cc2OC[C@H](C)NC[C@H]1C | 0.734% (inactive)
37 | N#Cc1ncc(C(F)(F)F)cc1Oc1cccnc1 | -4.63% (inactive)
38 | C[C@@H]1CN([C@H](C)CO)S(=O)(=O)c2ccc(C#CCC3CCCC3)cc2O[C@H]1CN(C)Cc1ccc(C(=O)O)cc1 | 3.68% (inactive)
39 | C[C@H](O)C#Cc1cnc2c(c1)C(=O)N([C@@H](C)CO)C[C@H](C)[C@@H](CN(C)C(=O)c1ccncc1)O2 | 8.21% (inactive)
40 | CO[C@@H]1CN(C)C(=O)c2ccc(NC(=O)c3ccc(F)cc3)cc2OC[C@H](C)NC[C@@H]1C | -3.77% (inactive)
41 | Cn1c(=O)n(C)c2cc(/C=N/NC(=O)c3cccc(Br)c3)ccc21 | 70.7% (active)
42 | COC(=O)c1ccc(CN2C(=O)NC(c3ccccc3)(c3ccccc3)C2=O)o1 | 1.69% (inactive)
43 | CNC[C@H]1Oc2cc(C#CCOC)ccc2S(=O)(=O)N([C@@H](C)CO)C[C@H]1C | -7.75% (inactive)
44 | CCN(CC)Cc1csc2ccc(Br)cc12 | 100% (active)
45 | CCN(CC(=O)NC(=O)NCc1ccccc1)Cc1nc2ccccc2c(=O)[nH]1 | -7.59% (inactive)
46 | C[C@H]1CN([C@@H](C)CO)C(=O)c2cc(-c3cccc(C(=O)N(C)C)c3)cnc2O[C@H]1CN(C)S(=O)(=O)c1ccccc1 | -7.9% (inactive)
47 | CN1C(=O)c2cc(NS(C)(=O)=O)ccc2OC[C@@H]2O[C@@H](CC(=O)NCc3ccc(-c4ccccc4)cc3)CC[C@H]21 | 21.8% (inactive)
48 | CC1(C)Cc2cccc(OCC(N)=O)c2O1 | 113% (active)
49 | COC(=O)C[C@H]1CC[C@H](NC(=O)Nc2ccc(C(F)(F)F)cc2)[C@H](CO)O1 | -6.07% (inactive)
50 | O=C(NCc1ccco1)C1CCCN(S(=O)(=O)c2cnc[nH]2)C1 (stereo not given) | -4.96% (inactive)
51 | COc1ccc(NC(=O)CCCC(=O)c2ccccc2)cc1 | 4.33% (inactive)
52 | CNC(=O)C[C@H]1CC[C@H]2[C@H](COc3ccc(NC(=O)Nc4ccc(F)cc4)cc3C(=O)N2C)O1 | 17.2% (inactive)
53 | CC(C)NC(=O)NC(=O)COC(=O)c1ccc(NC(=O)CC#N)cc1 | 113% (active)
54 | Cc1noc(C)c1NC(=O)Nc1ccc2c(c1)CC(=O)N([C@@H](C)CO)C[C@H](C)[C@@H](CN(C)C(=O)Nc1ccc3c(c1)OCO3)O2 | -8.55% (inactive)

Row | Compound | rescue of ATP level
55 | O=C(O)CC(Cn1cnnn1)c1ccccc1 (stereo not given) | 7.4% (inactive)
56 | C[C@H]1CN([C@@H](C)CO)S(=O)(=O)c2ccc(C#Cc3ccccc3F)cc2O[C@@H]1CN(C)C(=O)c1ccc2c(c1)OCO2 | -14.8% (inactive)
57 | CCC1(CC)NC(=O)N(CC(=O)OCC(=O)NC(=O)c2ccccc2)C1=O | -1.1% (inactive)
58 | C[C@@H]1CN([C@H](C)CO)C(=O)c2cccc(NC(=O)Nc3cccc4ccccc34)c2O[C@@H]1CN(C)C(=O)Nc1ccc(F)cc1 | 98.6% (active)
59 | COc1ccc(C)cc1NC(=O)NCc1ccccn1 | -3.96% (inactive)
60 | COc1ccccc1CNC(=O)COC(=O)c1sc(C)nc1C | -4.29% (inactive)
61 | CCOc1ccc(Nc2nc(Cc3nnc(SCC(=O)NC4CCCC4)n3C)cs2)cc1 | 33.9% (inactive)
62 | O=C(/C=C/c1ccco1)Nc1ccc(Oc2ccccc2)cc1 | -25.3% (inactive)
63 | C/C(=C\c1ccccc1)C1NC(=O)c2c(sc3c2CCCC3)N1 (stereo not given) | -22.3% (inactive)
64 | O=C(c1ccco1)N(Cc1nc2ccccc2c(=O)[nH]1)C1CCCC1 | 69.1% (active)
65 | COc1ccc(CN(C)C[C@H]2OCc3cn(nn3)CCCC(=O)N([C@@H](C)CO)C[C@@H]2C)cc1 | 11.6% (inactive)
66 | CCCCOC(=O)Nc1sc2nc(C)cc(C)c2c1-n1cccc1 | 66.9% (active)
67 | OCCCNc1nc(-c2ccccc2)c2cc(Cl)ccc2n1 | 1.1% (inactive)
68 | COc1ccc(S(=O)(=O)N/N=C\c2ccc(OC)c(COc3ccc(C)cc3[N+](=O)[O-])c2)cc1 | 99.4% (active)
69 | C[C@@H]1CN([C@@H](C)CO)C(=O)c2cc(C#CCN(C)C)cnc2O[C@H]1CN(C)S(=O)(=O)c1cn(C)cn1 | -11.7% (inactive)
70 | C[C@@H]1CCCCO[C@@H](CN(C)Cc2ccc3c(c2)OCO3)[C@H](C)CN([C@@H](C)CO)C(=O)c2cc(NS(C)(=O)=O)ccc2O1 | -0.957% (inactive)
71 | COc1cccc(S(=O)(=O)Nc2ccc3c(c2)C(=O)N(C)C[C@@H](OC)[C@H](C)CN(C(=O)Cc2cccnc2)[C@H](C)CO3)c1 | 7.32% (inactive)
72 | C/C=C/c1ccc2c(c1)O[C@@H](CN(C)C(=O)C1CCOCC1)[C@H](C)CN([C@H](C)CO)S2(=O)=O | 7.79% (inactive)
73 | C=CCNC(=S)N/N=C/c1ccc(C)s1 | 5.1% (inactive)
74 | COc1ccccc1-c1nnc(SCC(=O)N2CC(C)CC(C)C2)o1 (stereo not given) | 120% (active)
75 | O=C(Nc1cc(C(F)(F)F)ccc1Cl)c1cc2nc3c(c(C(F)(F)F)n2n1)CCCC3 | -15% (inactive)
76 | CCOC(=O)CN1CC23C=CC(O2)C(C(=O)Nc2ccc(F)cc2)C3C1=O (stereo not given) | 97% (active)
77 | COCC(=O)N(C[C@H]1N[C@H](CO)[C@H]1c1ccc(C2=CCCCC2)cc1)C(C)C | -22.7% (inactive)
78 | COc1ccccc1NC(=O)N1C[C@H](O)COC[C@H]2O[C@H](CC(=O)NCCc3ccccc3)CC[C@@H]21 | -6.91% (inactive)
79 | C[C@H](CO)N1C[C@H](C)[C@H](CN(C)C(=O)Nc2cccc3ccccc23)OCCCC[C@H](C)Oc2ccc(NC(=O)Nc3ccc4c(c3)OCO4)cc2C1=O | 90.3% (active)
80 | CCCS(=O)(=O)N1CCCC(C(=O)NCc2ccco2)C1 (stereo not given) | -3.35% (inactive)
